# High-throughput results as filed in PubChem.
# Most compounds without a hit are left out; they make up all but 12% or so of the library.
# Sfp PPTase inh: qHTS Assay for Inhibitors of Bacillus subtilis Sfp phosphopantetheinyl transferase (PPTase). 4'-phosphopantetheinyl transferase ffp (Bacillus subtilis), Q9F4F7. Biochemical Sfp PPTase activity, qHTS. Potency, µM, without a hit: largest response in the series, negative = inhibition, usual class: inhibitors. 3.5% of 310,000 active. AID 1490, 2009;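 note: the enzyme is Sfp with the accession as filed and its product quenches rhodamine fluorescence; 0% = enzyme reaction without inhibitor and -100% = no enzyme wells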
#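 With Hepes-Na pH 7.6 buffer containing 10 mM MgCl2, Sfp (15 nM) modified BHQ-2-YbbR (12.5 uM) using rhodamine-CoA (5 uM). Two reads 30 minutes apart at 525/598 nm yielded each well's rate.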
# G9a block: qHTS Assay for Inhibitors of Histone Lysine Methyltransferase G9a | Histone-lysine N-methyltransferase EHMT2 (Homo sapiens), Q96KQ7 | G9a H3K9 monomethylation, AlphaScreen, 2 h | Potency, µM (titrated, usually from 102 µM), without a hit: at the top dose activity, negative = inhibition, usual class: inhibitors | 8.8% of 350,000 active; note: % is set by controls: 0 for no effect and ±100 for the full control effect; nearly all actives have a fitted effect of over 75% in size
#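 Methyltransferase reactions run at room temperature for 2 h (20 nM enzyme, 500 nM biotin-H3K9 peptide, 20 uM SAM) after a 15 min compound preincubation; product detected by AlphaScreen beads and anti-H3K9me1 antibody.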
# BAZ2B inh: qHTS Assay for Inhibitors of BAZ2B; AlphaScreen BAZ2B-H3K14Ac peptide displacement; Potency, µM (titrated, usually from 114 µM), without a hit: at the top dose activity change, negative = inhibition, hits mostly inhibitors; 4.4% of 360,000 active; AID 504333, 2011; note: % is set by controls: 0 for no effect and ±100 for the full control effect; nearly all actives have a fitted effect of over 60% in size
#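 Protein-peptide AlphaScreen: BAZ2B 50 nM, b-H3K14Ac 50 nM, 1x PBS pH 7.4 + 0.01% Tween-20. Preincubation 30 min RT; cpd 30 min RT (top 110 uM); beads 20 min RT, light-protected.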
# HP1b chromo inh: HTS for Inhibitors of HP1-beta Chromodomain Interactions with Methylated Histone Tails; Chromobox protein homolog 1 (Homo sapiens), P83916; AlphaScreen HP1-beta / biotin-H3K9me3 peptide binding; 0.56% of 390,000 active; Potency, µM (series often up to 114 µM), inactives show at the highest dose activity change, negative = inhibition, most hits filed as inhibitors; note: nearly all actives have a fitted effect of over 70% in size
#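 AlphaScreen: HP1-beta (50 nM) preformed 30 min with biotin-H3(1-18)K9me3 peptide (50 nM) in PBS pH 7.4, 0.01% Tween-20. Compound added for 30 min at RT, then streptavidin donor/nickel chelate acceptor beads (10 ug/mL) for 30 min.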
# PLK1 PBD inh: qHTS for Inhibitors of PLK1-PDB (polo-like kinase 1 - polo-box domain): Primary Screen; Plk1 PBD binding of FITC phosphopeptide, fluorescence polarization; Potency, µM, without a hit: max response, negative = inhibition, hits mostly inhibitors; 2.8% of 360,000 active; AID 720504, 2013; note: series mostly up to about 57 µM; % is set by controls: 0 for no effect and ±100 for the full control effect; nearly all actives have a fitted effect of over 65% in size
# JMJD2A Tudor inh: qHTS Assay for Inhibitors of JMJD2A-Tudor Domain. Lysine-specific demethylase 4A (Homo sapiens), O75164. AlphaScreen JMJD2A-Tudor / H3K4me3 peptide binding. Potency, µM (titrated, usually from 114 µM), inactives show at the top dose activity change, negative = inhibition, hits mostly inhibitors. 4.4% of 390,000 active; note: % is set by controls: 0 for no effect and ±100 for the full control effect; nearly all actives have a fitted effect of over 50% in size
# An asterisk follows results filed as active; ? = inconclusive; · = no result given; [ ] = dose if it differs, or a comment. Calls come from the whole dose curve; as a rule, active = well fitted curve in the direction sought with a large enough effect; inconclusive = small, poorly fitted or top-dose-only effect, or another doubt; inactive = no such curve, though single readings can be large; an effect the other way counts as inactive or inconclusive. Potency is the fitted concentration of half-maximal effect.
SMILES,Sfp PPTase inh,G9a block,BAZ2B inh,HP1b chromo inh,PLK1 PBD inh,JMJD2A Tudor inh
CCCCOC(=O)Cn1c(=O)n(CC(=O)OCCCC)c2ccccc21,20%,27%,0%,38%,-8%,2%
O=C(Cn1cc(CNC(=O)c2ccccc2)nn1)Nc1cc(C(F)(F)F)ccc1Cl,·,·,·,·,·,-20%
CC1CCCC(C)N1C(=O)CN1C(=O)c2ccccc2S1(=O)=O (stereo unspecified),·,4%[2.33 µM],4%,55%,-7%,-18%
Cc1ccc(Cc2c(C)nc3nc(SCC(=O)NCCCN4CCCCCC4)nn3c2C)cc1,-6%,35µM*,?,-23%,-11%,-30%
COc1ccc(C(=O)/C=C(\C)Nc2ccc(NC(C)=O)cc2)cc1,-6%,35µM*,79µM*,-13%,-8%,?
CCc1nnc2n1N=C(c1ccc(Cl)cc1)CS2,2%,-1%,0%,33%,-11%,-17%
COc1ccc(N/N=C(\C=N\O)C(=O)c2ccc(OC)cc2)cc1,0%,50µM*,40µM*,-8%,2%,?
O=S(=O)(c1cccs1)N1CCN(C/C=C/c2ccccc2)CC1,-6%,-2%[12.7 µM],1%,1%,-7%,-11%
O=c1cc(-c2ccccc2O)oc2c(O)c(O)ccc12,4µM*,·,·,·,·,·
COc1ccc(N2CCN(CCCn3cnc4c(OC)ncnc43)CC2)cc1,·,·,·,·,-9%,·
CC(C)CCN(Cc1ccco1)C(=O)c1cc2c(s1)-c1ccccc1OC2,·,134%[59 µM],107%,146%,·,124%
CCOC(=O)c1[nH]c2ccc(OC)cc2c1NC(=O)c1ccccc1C(=O)O,?,45µM*,-7%,50%,-7%,-19%
Brc1cccc(-c2cnc3n2CCCCC3)c1,-17%,45µM*,-10%,-16%,-3%,?
CCCCCCCCCCCCCCCC[N+](C)(C)CCl,·,·,·,31%,-29%,-4%
OC(COC1CCCCC1)CN1CCN(c2ccccc2)CC1 (stereo unspecified),-3%,-25%,27%,23%,-3%,-13%
O=C(CCc1nc(-c2ccccc2)no1)NC1CCCCCC1,·,16%[59 µM],-3%,21%,0%,-4%
CC1=NN(C(C#N)c2ccc([N+](=O)[O-])cc2)C(C)(C)C1 (stereo unspecified),1%,?,-36%,-20%,3%,22µM*
CCc1nc(N)nc(N)c1-c1ccc(Cl)c(N=[N+]=[N-])c1,·,·,·,2%,-8%,-19%
CCCCOCCCNCc1cccn1CCN1CCOCC1,2%,?,-36%,-24%,-7%,7.9µM*
O=C(Oc1ccc(Br)cc1C(=S)N1CCOCC1)c1ccc([N+](=O)[O-])cc1[N+](=O)[O-],50µM*,8.9µM*,?,?,6µM*,?
NNc1nc2c(Cl)ccc(Cl)c2s1,5%,?,50µM*,-31%,-3%,45µM*
COc1cccc(N/C(=N/C(=S)Nc2ccc(C)cc2C)Nc2nc(C)cc(C)n2)c1,?,·,-18%,32%,-6%,-8%
CCN(Cc1cccs1)C(=O)CN1C(=O)NC2(CCCc3ccccc32)C1=O (stereo unspecified),·,6%[12.7 µM],8%,30%,-7%,-18%
CCOc1ccc(C2OCCC(C)O2)cc1OC (stereo unspecified),·,·,·,0%[57 µM],-2%,0%
COC(=O)c1ccc(N2CCC(c3cc(-c4ccc(OC)cc4)n[nH]3)CC2)c([N+](=O)[O-])c1,?,16µM*,?,-19%,1%,?
SMILES,Sfp PPTase inh,G9a block,BAZ2B inh,HP1b chromo inh,PLK1 PBD inh,JMJD2A Tudor inh
CCOC(=O)c1cccc(NC(=O)CCn2c(=O)oc3ccccc32)c1,12%,17%,2%,-13%,2%,-10%
CCOc1ccc(CC(=O)C2C(=O)CC(C)(C)CC2=O)cc1OCC,?,10µM*,?,55%,-4%,18µM*
COc1ccccc1CN1C(=O)CN(C2CCCCCC2)C(=O)C1c1ccc(C)cc1 (stereo unspecified),·,-7%[59 µM],0%,42%,·,-15%
COc1ccc(CNC(C)C2COc3ccccc3O2)c(OC)c1 (stereo unspecified),-20%,10µM*,50µM*,?,-5%,3.5µM*
COc1ccc(CNc2oc(-c3ccccc3)nc2C#N)cc1,-12%,40µM*,45µM*,-17%,-12%,?
Cc1ccc(S(=O)(=O)N2CCCC2C(=O)Nc2nc3c(s2)CCCC3)cc1 (stereo unspecified),0%,45µM*,?,-5%,0%,-24%
Nc1cc([N+](=O)[O-])cc2oc(-c3ccccc3)cc12,1%,25%[0.501 µM],10µM*,?,-25%,13µM*
CN(C)C(=O)c1cc(C(=O)c2ccccc2C(F)(F)F)c[nH]1,16%,7%,-10%,-6%,27µM*,?
CC(C)=NOCc1ccc(-c2cn([C@@H]3COC[C@H]3O)nn2)cc1,14%,40µM*,-4%,·,·,·
CCn1c(SCC(=O)NCc2cccs2)nnc1-c1cccs1,7%,-16%[59 µM],-9%,12%,-7%,-12%
Cn1cnc2cc(NC(=O)c3ccco3)ccc21,16%,-23%[12.7 µM],-5%,21%,-4%,-12%
Cc1ccc(Cn2c(NCCCn3ccnc3)nc3c2c(=O)n(C)c(=O)n3C)cc1,12%,7%,3%,11%,-8%,-23%
CCn1c(=O)n(CC)c2cc(N3CCCC3)c(NC(=O)c3ccccc3C)cc21,-10%,50µM*,?,-2%,-21%,?
CC(=O)Nc1nc2cc3c(cc2s1)OCCO3,-3%,·,2%,14%,3%,-8%
O=C(COC(=O)CSc1ccc2ccccc2c1)NC1CC1,14%,50µM*,-1%,10%,-5%,-4%
